# Source: PubChem BioAssay (National Center for Advancing Translational Sciences (NCATS))
# An excerpt weighted towards active compounds, which were near 19% of everything screened.
# ELG1 DNA repair – blocks ELG1-dependent DNA repair in HEK293T cells. Potency, µM (doses to about 46.1 µM), without a hit: at the highest dose activity change, negative = inhibition, usual class: inhibitors. hit rate 2.3% among 330,000. HEK293T ELG1-luciferase reporter, luminescence, 16 h; DNA damage induced by 5-fluorouridine; further: potency means the concentration at half of the fitted maximal effect; nearly all actives have a fitted effect of over 55% in size
#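 Luminescence from the luciferase reporter, measured 30 min after ONE-Glo reagent at room temperature, was the read-out. Beforehand, 2,000 cells per well were exposed for 16 hr at 37 °C to 5-fluorouridine together with compound or vehicle.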
# TDP1 cell noCPT – qHTS for Inhibitors of human tyrosyl-DNA phosphodiesterase 1 (TDP1): qHTS in cells in absence of CPT | DT40 Tdp1-/- hTDP1 cells, no CPT, ATP luminescence, 48 h | Potency, µM (highest dose often 46.2 µM), for the others: top-dose activity change, negative = growth inhibition, usual class: inhibitors | hit rate 15% among 420,000 | AID 686978, 2013; further: potency means the concentration at half of the fitted maximal effect; nearly all actives have a fitted effect of over 55% in size
#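 Compound effects on proliferation are scored in DT40 Tdp1-/-;hTDP1 cells in the absence of CPT. ATP levels (CellTiter-Glo luminescence) are recorded after a ≥48 hr, 37 °C incubation.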
# Giardia killer – kills Giardia lamblia | activity change, % at 7.66 µM, hits read low | hit rate 0.15% among 340,000 | Giardia lamblia trophozoite viability | AID 540267; in the data active means activity change below about -80%; inconclusive means between about -30% and that limit;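 further: parasites exposed to compound for two days anaerobically before the ATP read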
#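 Giardia lamblia trophozoites (100 cells/well) were incubated with compounds for 48 h at 37 deg C under anaerobic conditions. Viability was read as ATP content by one-step luminescence after 15-30 min at room temperature.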
# IL-1B inflam inh – blocks inflammasome-driven IL-1 beta release. THP-1 LPS/ATP IL-1B secretion, AlphaLISA, 16 h; hits give low values. activity change, % at 57.5 µM. hit rate 4.7% among 360,000; in the data active means activity change below about -50%; inconclusive means mostly about -30% to -49%
#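 Secreted IL-1B measured by AlphaLISA bead assay after 16 h compound exposure of THP-1 cells; compounds (final up to 57.5 uM) added 1 h before LPS (250 ng/mL) and ATP (1.25 mM) stimulation; lower signal means less secretion.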
# DT40 TDP1 CPT – growth inhibition of DT40 Tdp1-/-;hTDP1 cells with camptothecin (screen for TDP1 inhibitors); hit rate 12% among 420,000; Potency, µM (series often up to 46.2 µM), without a hit: at the highest dose activity change, negative = growth inhibition, most hits filed as inhibitors; chicken DT40 Tdp1-/-;hTDP1 cells + 20 nM CPT, ATP luminescence, 48 h; further: potency means the concentration at half of the fitted maximal effect; nearly all actives have a fitted effect of over 55% in size
#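 Chicken DT40 Tdp1-/- cells stably complemented with human TDP1 were seeded at 400 cells/well in medium containing 20 nM camptothecin, exposed to pin-transferred compounds, and grown at 37 °C for at least 48 hr. Viability was read as ATP luminescence.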
# TDP1 inh – blocks human tyrosyl-DNA phosphodiesterase 1 | recombinant TDP1, AlphaScreen DNA substrate cleavage | AID 485290 | Potency, µM (top dose mostly 130 µM), for the others: at the top dose activity change, negative = inhibition, most hits filed as inhibitors | hit rate 0.28% among 350,000; further: potency means the concentration at half of the fitted maximal effect; nearly all actives have a fitted effect of over 40% in size
# Target sequence (Q9NUW8 whole entry, looked up): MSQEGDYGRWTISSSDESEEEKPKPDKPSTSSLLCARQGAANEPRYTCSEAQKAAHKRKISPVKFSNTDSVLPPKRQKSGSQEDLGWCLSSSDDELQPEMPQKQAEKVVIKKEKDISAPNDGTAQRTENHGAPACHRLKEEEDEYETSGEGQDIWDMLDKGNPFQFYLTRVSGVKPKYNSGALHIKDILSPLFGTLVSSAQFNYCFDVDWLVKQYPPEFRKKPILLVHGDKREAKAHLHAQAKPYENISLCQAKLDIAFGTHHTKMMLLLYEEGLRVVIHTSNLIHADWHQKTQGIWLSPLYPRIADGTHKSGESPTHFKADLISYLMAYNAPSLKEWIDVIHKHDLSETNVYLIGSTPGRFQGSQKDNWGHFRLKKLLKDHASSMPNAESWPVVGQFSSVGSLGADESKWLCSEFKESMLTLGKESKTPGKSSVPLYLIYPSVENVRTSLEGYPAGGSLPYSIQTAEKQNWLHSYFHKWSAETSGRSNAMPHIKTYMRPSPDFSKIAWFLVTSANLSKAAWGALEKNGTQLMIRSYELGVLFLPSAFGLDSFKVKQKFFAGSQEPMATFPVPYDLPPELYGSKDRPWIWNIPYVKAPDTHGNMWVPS
#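 Recombinant E. coli-expressed Tdp1 (1 nM) preincubated with compound 15 min at RT, then 5'-biotin/3'-phosphotyrosine-FITC DNA substrate (15 nM) added for 5 min. AlphaScreen beads (10 ug/ml) added, 10 min RT; tyrosine-FITC cleavage read as signal loss.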
# * = called active by the depositor; ? = inconclusive; · = not tested or not shown; [ ] = remark or other dose. Unless noted, the call rests on the fitted dose curve; in most records, active means well fitted curve in the direction sought with a large enough effect; inconclusive means small, poorly fitted or top-dose-only effect, or another doubt; inactive means no such curve, though single readings can be large; an effect the other way counts as inactive or inconclusive. On the % scale 0 is the no-effect control and ±100 the full control effect.
SMILES,ELG1 DNA repair,TDP1 cell noCPT,Giardia killer,IL-1B inflam inh,DT40 TDP1 CPT,TDP1 inh
Cc1ccc(N2C(=O)N(Cc3cccc(Cl)c3)c3ccccc3S2(=O)=O)cc1,·,?,·,·,?,5%
c1ccc(C2c3[nH]c4ccccc4c3CCN2Cc2cccn2-c2ccccn2)nc1 (centres undefined),-8%,?,-21,1,?,11%
CC(C)c1ccc(NC(c2nnc(-c3ccccc3)o2)c2ccc(F)cc2Cl)cc1 (centres undefined),·,18µM*,·,·,?,3%
CC(=O)N1CCCc2ccc(NS(=O)(=O)c3ccccc3)cc21,?,?,32,35,-16%,·
Cc1ccc2cc(CN(CC(C)C)S(=O)(=O)c3ccccc3)c(=O)[nH]c2c1,?,?,-17,1,?,-2%
CCCCCn1c(=O)c(C(=O)c2ccccc2)nc2ccccc21,-17%,23µM*,12,-8,?,3%
CCOc1ccc(S(=O)(=O)N(CC)CC(=O)NCc2ccncc2)cc1,2%,-22%,-4,18,-7%,7%[0.0935 µM]
CCOC(=O)C(=CNc1cc(C)ccc1[N+](=O)[O-])C(=O)OCC,?,?,9,-13,?,0%
CCOc1ccc(-c2noc(CSc3nnc(Cc4ccccc4)n3-c3ccc(F)cc3)n2)cc1,·,?,·,·,?,9%
C[C@@]12CCC=C[C@H]1[C@H](c1ccc3ccccc3c1/C=C/c1ccccc1)N(Cc1ccccc1)C2=O,-3%,?,9,38,2.1µM*,4%
Cc1ccc(CS(=O)Cc2ccc(C(=O)NCc3ccccc3Cl)o2)cc1 (centres undefined),-2%,?,-7,-24,?,2%
O=C(Cc1coc2cc(O)ccc12)N1CCN(S(=O)(=O)c2ccc(Br)cc2)CC1,·,23µM*,-2,?,?,·
COc1ccc2c(c1)[nH]c1c(=O)n(/N=C/c3ccc(OC)c(COc4ccccn4)c3)cnc12,-9%,?,-12,-28,-18%,1%
Cc1cc(-c2cc(-c3ccc(Cl)cc3)nc(N)c2C#N)co1,-1%,21µM*,11,17,8.2µM*,-4%
CCN(CC)C(=O)COc1ccc(-c2nnc(N3CCCCC3)c3ccccc23)cc1,?,?,-14,-11,-26%,1%
CC(C)(C)Cc1c(-c2ccccc2)nc2ccc(Br)cn12,·,23µM*,·,42,?,·
Cc1nc([N+](=O)[O-])cn1CC(=O)c1ccccc1,-6%,-9%,-3,18,-5%,3%
COc1ccc(OC)c(CN2CCC(Cc3ccccc3)CC2)c1,-13%,16µM*,10,-7,?,4%
CCOC(=O)c1c(C)[nH]c(C)c1S(=O)(=O)N1CCCC(C(=O)Nc2ccc(F)cc2F)C1 (centres undefined),·,-28%,·,·,?,5%
CC[C@@H]1CCCCc2ccccc2[C@H](C(=O)C[C@H](O)CC(C)=O)OC1=O,8%,-10%,-9,8,1%,1%
COc1ccc(C)cc1NC(=O)c1ccc2c(=O)n3c(nc2c1)CCCCC3,?,?,-1,9,15µM*,1%
COc1ccc(Cl)cc1NC(=O)c1cc(S(=O)(=O)N2CCC(C)CC2)cn1C,·,-22%,·,·,-4%,7%
CCc1ccc(NC(=O)CCCn2nc(CC)n3c(cc4occc43)c2=O)cc1,-4%,-21%,21,-1,?,4%
CN(C)c1ncc2nc(-c3ccc(Cl)cc3)c(=O)n(-c3ccccc3)c2n1,·,0%,·,·,-3%,·
Nc1nc(Cl)nc2c1ncn2C1OCC(O)C(O)C1O (centres undefined),·,-15%,3,0,-19%,·
SMILES,ELG1 DNA repair,TDP1 cell noCPT,Giardia killer,IL-1B inflam inh,DT40 TDP1 CPT,TDP1 inh
O=S(=O)(c1ccccc1)c1nc(-c2ccccc2Cl)oc1NCCCN1CCOCC1,?,23µM*,3,-67*,?,8%
CCCCOc1ccccc1N1CCN(CCCN2C(=O)C3CCCN3C2=O)CC1 (centres undefined),-10%,7%,5,0,-25%,7%
Cn1ncc(N=Cc2ccccc2)c1C(N)=O,13%,-17%,-7,16,0%,0%
CN(C)C1(CNC(=O)COc2ccc([N+](=O)[O-])cc2)CCCCC1,·,-10%,·,·,7%,5%
CCOCCCNC(=O)C(c1ccc(C)cc1)N(Cc1ccc2c(c1)OCO2)C(=O)c1ccccc1O (centres undefined),·,16µM*,·,·,23µM*,9%
Cc1ccc([N+](=O)[O-])cc1N=C1C(=O)Nc2ccccc21,?,-30%,7,-89*,-20%,·
CCOC(=O)N(C)c1c(CC)nc2c(OCc3cc(Cl)cc(Cl)c3)cccn12,·,21µM*,·,?,?,·
Cc1cc(OCC(=O)N(Cc2ccc(N(C)C)cc2)C2CCS(=O)(=O)C2)cc(C)c1Cl (centres undefined),·,18µM*,·,·,?,8%
Cc1ccc(C(=O)NC2CCCc3ccccc32)cc1[N+](=O)[O-] (centres undefined),?,15µM*,-20,-18,?,5%
COc1ccccc1CN1CCCC2(CCN(C(=O)c3ccncc3)CC2)C1,·,-1%,·,·,-6%,·
COc1cc(OC)c(NS(=O)(=O)c2ccc(Cl)c(C(=O)OC(C)C(=O)N3CCCC3)c2)cc1Cl (centres undefined),-19%,21µM*,-13,-2,18µM*,3%
Oc1ccc(/C=N/Nc2ccnc3cc(Cl)ccc23)cc1O,27%,13µM*,-12,80,13µM*,9%
O=C(CCn1c(=S)oc2ccccc21)Nc1ccccc1Br,-5%,-20%,9,-15,-14%,·
CCOC(=O)C(=NO)C1=CSC2=NNC(C)(C)N12,·,21µM*,·,-1,?,·
